Laboratory results: the supplement of paper PMC13172266
Structures can show the parent of a compound that is named as a salt.

Assays:
Assay in all cases: cell proliferation relative to vehicle (% of vehicle); higher = less growth inhibition
Settings in all cases: 72 h
[1] = tested on: U2932 TK216-resistant clone 2
Outline: (§1)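 A library of 348 targeted inhibitors was screened against the ABC-DLBCL cell line U2932, using parental cells and two clones made resistant to an ETS-targeting agent through repeated exposure over almost a year. The cells were cultured at 37°C and 5% CO2 in medium containing 10% FBS and treated at 500 nM or 50 nM for 72 h, after which MTT was added for 4 h, stopped with 25% SDS, and absorbance was read on a Cytation 3. Proliferation is given as the percentage of proliferating cells relative to the vehicle, DMSO.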

[2] = tested on: U2932 TK216-resistant clone 3
Outline: as §1

[3] = tested on: U2932 parental
Outline: as §1

Row | Compound | cell proliferation ([1]; 50 nM) | cell proliferation ([1]; 500 nM) | cell proliferation ([2]; 50 nM) | cell proliferation ([2]; 500 nM) | cell proliferation ([3]; 50 nM) | cell proliferation ([3]; 500 nM)
1 | Cc1sc2c(c1C)C(c1ccc(Cl)cc1)=N[C@@H](CC(=O)OC(C)(C)C)c1nnc(C)n1-2 | 91 | 58.9 | 77.2 | 57.4 | 92.1 | 55.1
2 | O=P1(NCCCl)OCCCN1CCCl (centres undefined) [Ifosfamide] | 108 | 107 | 102 | 103 | 103 | 93.4
3 | O=C(O)C(=O)c1cn(Cc2ccccc2)c2ccc(-c3ccc(OC(F)(F)F)cc3)cc12 [Tiplaxtinin (PAI-039)] | 99.5 | 93.1 | 100 | 98.5 | 102 | 99.3
4 | COc1cc2c(cc1OC)C1CC(=O)C(CC(C)C)CN1CC2 (centres undefined) [Tetrabenazine (Xenazine)] | 101 | 96.2 | 106 | 107 | 103 | 93.2
5 | CC(=O)OC(C)(C)/C=C/C(=O)[C@](C)(O)[C@H]1[C@H](O)C[C@@]2(C)[C@@H]3CC=C4[C@H](C[C@H](O)C(=O)C4(C)C)[C@]3(C)C(=O)C[C@]12C [Cucurbitacin B] | -2.74 | -3.79 | 0.167 | -2.48 | -0.672 | -0.512
6 | O=C(O)CCCc1ccc(N(CCCl)CCCl)cc1 [Chloroambucil] | 101 | 99.4 | 98.4 | 101 | 99.7 | 98.7
7 | Cn1c(CCCC(=O)O)nc2cc(N(CCCl)CCCl)ccc21 [Bendamustine HCl] | 111 | 108 | 102 | 102 | 99.3 | 90.2
8 | CC(O)(CS(=O)(=O)c1ccc(F)cc1)C(=O)Nc1ccc(C#N)c(C(F)(F)F)c1 (centres undefined) [Bicalutamide] | 109 | 104 | 103 | 97.8 | 102 | 96.5
9 | C/C(=C\c1csc(C)n1)[C@@H]1C[C@@H]2O[C@@H]2CCC[C@H](C)[C@H](O)[C@@H](C)C(=O)C(C)(C)[C@@H](O)CC(=O)O1 [Epothilone A] | 12.4 | 10 | 7.03 | 9.75 | 9.49 | 10.1
10 | CC1=C(O)C(=O)C=C2C1=CC=C1[C@@]2(C)CC[C@@]2(C)[C@@H]3C[C@](C)(C(=O)O)CC[C@]3(C)CC[C@]12C [Celastrol] | 77.9 | 18.8 | 85 | 27.8 | 80.6 | 24.1
11 | O=S(=O)(CC1CS1)c1ccc(Oc2ccccc2)cc1 (centres undefined) | 102 | 97.6 | 98.2 | 104 | 95.5 | 99.7
12 | Cn1cc(C2=C(c3cn(C4CCN(Cc5ccccn5)CC4)c4ccccc34)C(=O)NC2=O)c2ccccc21 | 110 | 103 | 99.8 | 97.1 | 103 | 107
13 | COc1ccc(C[C@H]2NC[C@H](O)[C@H]2OC(C)=O)cc1 [Anisomycin] | 55.2 | 25.4 | 69 | 29.3 | 66.9 | 20.5
14 | N[C@@H]1C[C@H]1c1ccccc1 [Tranylcypromine (2-PCPA) HCl] | 108 | 107 | 111 | 102 | 101 | 100
